We go through 40 compounds from PubChem BioAssay (NCI).

Structures are written as SMILES. Compounds without any hit were thinned out: in the full panel of roughly 79,000, 15% have a hit. Activity calls are given as the source filed them. Rule as the data show it: active = growth inhibition above about 70%; inactive = the rest.

A short description of the assay: NCI Yeast Anticancer Drug Screen. Data for the sgs1 mgt1 strain (AID 161).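 Also: 0% = growth of cultures given vehicle only.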 Particulars: S. cerevisiae sgs1 mgt1 strain, at 50.0 µM, active compounds read high. The method, boiled down: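 Compounds are added to genetically altered yeast, and growth is compared with cultures given vehicle alone to give percent inhibition.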
`O=C(O)C(C1=CCCCC1)C1(O)CCCCC1` (stereo not given): the growth inhibition is 17.6% (inactive). The figure for `CCc1c(C)[nH]c(C2=NCCC2)c1C` is -17.8% (inactive); for `CC1C(O)C(c2ccccc2)(c2ccccc2)C(C)CN1C` (stereo not given) it is 4.15% (inactive). As for `CN(C)Cc1ccccc1COC(=O)c1ccccc1`, the figure is 26.1% (inactive); as for `CCC(=N)C(c1ccccc1)(c1ccccc1)C(C)CN(C)C` (stereo not given), -2.4% (inactive); as for `CC(=O)OC1/C=C(\C)C(OC(C)=O)C/C=C(/C)CCC2C(/C=C/C1=O)C2(C)C` (stereo not given), 78.1% (active). As for `COc1cc(COC(=O)Nc2ccccc2F)cc(OC)c1OC`, the figure is 7.25% (inactive); as for `Cc1ccc(S(=O)(=O)c2ccc(O)c(C)c2)c(O)c1` (tested in a mixture with another compound), 35.3% (inactive). Take `Nc1nc(N)c2ccccc2n1`: the growth inhibition was -5.2% (inactive).

For `COCCOC(=O)c1ccccc1Cl`, the growth inhibition is 16.3% (inactive). Turning to `COC(=O)/C=C/c1cc(OC)c2c(c1)C(C(=O)OC)C(c1ccc(O)c(OC)c1)O2` (stereo not given), the growth inhibition was -38.4% (inactive). On to `O=c1[nH]c2ccccc2nc1/C=C/n1c(=S)[nH]c2ccccc21`, for which the growth inhibition is -46.4% (inactive). Regarding `COC1(OC)C=NNc2nccn21`, the growth inhibition was 3.3% (inactive).

Regarding `CC(C)Nc1nc(N)nc2nc(-c3ccc(Cl)cc3)c(-c3ccc(Cl)cc3)nc12`, the growth inhibition is -6.85% (inactive). As for `CCOC(=O)/C(=C/c1ccc(C(=O)OC)cc1)N(CC)CC`, the figure is -12.1% (inactive). The figure for `C=C(CN(C)C)C1(c2ccccc2)CC2(CCCC2)C(=O)O1` (stereo not given) is 13.3% (inactive); for `CC(C)CCOC(=O)CC(CC(=O)OCCC(C)C)C(=O)OCCC(C)C` it is 6.35% (inactive); for `CNCCC1CCCCCC1` it is -1.15% (inactive). As for `CCCCC1(O)CC2CC1C(C)C2(C)C` (stereo not given), the growth inhibition is -3.45% (inactive). On to `O=C1C=C(Nc2ccc3ccccc3c2[N+](=O)[O-])c2ccccc2C1=O`, for which the growth inhibition is 8.05% (inactive). Take `CCN(CC)C(=O)c1ccc(C(C)C)cc1`: the growth inhibition was 27.9% (inactive).

For `CCCCCCCCCCCCSC(=O)CCC(=O)O`, the growth inhibition is 13.8% (inactive). Take `O=C(O)C(=O)NCc1cnccn1`: the growth inhibition was -3.65% (inactive). In the case of `NC(CCC1CCCCC1)C(=O)O` (stereo not given), the growth inhibition is 0.5% (inactive).

As to `N=c1nc2n(cc1F)C1OC(CO)C(O)C1O2` (stereo not given), the growth inhibition was 15.3% (inactive). In the case of `CCCCNCCOC(=O)c1ccc(N)cc1`, the growth inhibition was 1.9% (inactive). The figure for `NC(N)=NC(N)=Nc1c(F)c(F)c(F)c(F)c1F` is -11.8% (inactive).

For `CCO/C=C1\SC(=S)N(CCc2ccc(OC)c(OC)c2)C1=O`, the growth inhibition was -10.9% (inactive). The figure for `CCN1C(=O)N(C)C(O)c2c1nc1ccccn1c2=O` (stereo not given) is -33.4% (inactive). The figure for `CCOC(=O)COS(=O)(=O)C(F)(F)F` is -11.4% (inactive); for `CCN(CC)C(=O)c1c2nc3c(C(=O)N(CC)CC)ccc(C)c3oc-2c(C)c(=O)c1N` it is 7.85% (inactive); for `CCCCCCCCCCCCCCCCN(C)C(=S)c1ccc(OC)cc1` it is -1.8% (inactive). The figure for `O=C(c1ccccc1)c1ccc2cccc3c2c1CC3` is 32.1% (inactive). Take `S=c1nc[nH]c2c1ncn2C1CCCC1`: the growth inhibition was -4.55% (inactive). The figure for `CN1CCN(Cc2cc(C(C)(C)C)cc(-c3ccccc3)c2O)CC1` is 6.9% (inactive); for `CC(=O)OC1OC(COC(=O)c2ccccc2)C(OC(=O)c2ccccc2)C1OC(=O)c1ccccc1` (stereo not given) it is -13.2% (inactive); for `CCCC(CCC)C(=O)O` it is -8.75% (inactive). As for `O=C(O)CCC1CC1C(=O)c1ccccc1` (stereo not given), the figure is -3.85% (inactive); as for `O=C1CCCCCCCS(=O)(=O)C1`, -4.75% (inactive). The figure for `CN(C)CC1CCC/C(=C\c2ccc(N(C)C)cc2)C1=O` (stereo not given) is -9.85% (inactive).
